From PubChem BioAssay
Only some compounds are listed: those with a hit (about 0.44% of all), similar ones and a draw of the others.
EPAC1 ag: agonists of human EPAC1; O95398; EPAC1 agonist qHTS, biochemical assay; response scale: 100% = response to 6.5 mM cAMP; Potency, µM (titrated, usually from 154 µM), for inactives: at the highest dose activation, hits mostly activators; hit rate 0.073% among 360,000; AID 720707; further: nearly all actives have a fitted effect of over 60% in size
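Nucleotide exchange assay: 100 nM EPAC1 with 250 nM Rap1B loaded with BODIPY-GDP and 50 uM GDP, room temperature. Fluorescence (480/540 nm) read every 5 min for 30 min; signal change normalized to 6.5 mM cAMP as full agonist.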
EPAC2 agonist: EPAC2 (human) agonism; Potency, µM (highest dose often 154 µM), for the others: at the highest dose activation, hits mostly activators; AID 720711; Q8WZA2; EPAC2 activation, biochemical qHTS; response scale: 100% = 6.5 mM cAMP response; hit rate 0.079% among 360,000; further: nearly all actives have a fitted effect of over 50% in size
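Guanine nucleotide exchange by EPAC2 is measured as reduced fluorescence of BODIPY-GDP once it is released from 250 nM Rap1B. Plates are read kinetically for 30 min at room temperature; results are scaled to 6.5 mM cAMP.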
EPAC2 antag: EPAC2 (human) antagonism. Potency, µM (top dose mostly 114 µM), for the others: top-dose activity, negative = inhibition, actives largely listed as inhibitors. Q8WZA2. AID 720708. EPAC2 GEF exchange of Rap1B-BODIPY-GDP, fluorescence. hit rate 0.18% among 360,000; further: on the % scale 0 is the no-effect control and ±100 the full control effect; nearly all actives have a fitted effect of over 45% in size
EPAC1 antagonist: blocks human EPAC1 exchange factor; EPAC1 GEF assay, Rap1b-BODIPY-GDP exchange fluorescence; Potency, µM (series often up to 115 µM), for inactives: at the highest dose activity change, negative = inhibition, hits mostly inhibitors; hit rate 0.14% among 360,000; O95398;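 further: plate controls were vehicle for no effect and positive control for full effect; nearly all actives have a fitted effect of over 50% in size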
USP1 inh: USP1/UAF1 (human) deubiquitinase inhibition; AID 743255; hit rate 0.23% among 390,000; O94782; Potency, µM (titrated, usually from 57.1 µM), for the others: at the top dose activity change, negative = inhibition, actives largely listed as inhibitors; recombinant USP1/UAF1, Ub-Rhodamine cleavage fluorescence; further: on the % scale 0 is the no-effect control and ±100 the full control effect; nearly all actives have a fitted effect of over 60% in size
Target sequence (O94782 whole entry, looked up): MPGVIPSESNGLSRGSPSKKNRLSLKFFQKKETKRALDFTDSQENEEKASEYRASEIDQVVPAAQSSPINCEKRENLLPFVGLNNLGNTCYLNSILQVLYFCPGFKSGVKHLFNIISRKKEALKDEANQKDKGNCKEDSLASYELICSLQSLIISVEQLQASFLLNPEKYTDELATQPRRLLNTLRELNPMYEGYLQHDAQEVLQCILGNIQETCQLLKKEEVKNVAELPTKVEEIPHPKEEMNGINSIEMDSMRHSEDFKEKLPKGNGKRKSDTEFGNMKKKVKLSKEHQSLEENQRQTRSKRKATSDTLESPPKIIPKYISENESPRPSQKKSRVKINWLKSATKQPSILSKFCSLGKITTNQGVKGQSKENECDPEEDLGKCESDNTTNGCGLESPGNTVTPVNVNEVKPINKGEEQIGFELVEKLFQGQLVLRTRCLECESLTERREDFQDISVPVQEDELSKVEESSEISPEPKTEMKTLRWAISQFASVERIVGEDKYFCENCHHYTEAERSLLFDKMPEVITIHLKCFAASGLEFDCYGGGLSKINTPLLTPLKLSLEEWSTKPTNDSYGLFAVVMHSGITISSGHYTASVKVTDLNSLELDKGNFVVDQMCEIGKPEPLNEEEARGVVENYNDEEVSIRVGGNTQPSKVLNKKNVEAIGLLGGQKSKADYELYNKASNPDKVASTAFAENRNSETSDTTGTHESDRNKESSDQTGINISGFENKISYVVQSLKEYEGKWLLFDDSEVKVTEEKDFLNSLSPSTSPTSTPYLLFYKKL
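Step one: compound is pinned into 1nM USP1/UAF1 in HEPES pH 7.8 buffer with TCEP. Step two: 15 min room-temperature incubation. Step three: Ub-Rho (150nM final) starts cleavage, tracked by fluorescence over six one-minute reads.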
The depositor's hits bear a star; ? = inconclusive; / = no result given; [ ] = another dose, or the depositor's remark. The call rests on the fitted dose curve; in most records, active means well fitted curve in the direction sought with a large enough effect; inconclusive means small, poorly fitted or top-dose-only effect, or another doubt; inactive means no such curve, though single readings can be large; an effect the other way counts as inactive or inconclusive. Potency means the concentration at half of the fitted maximal effect.

SMILES | EPAC1 ag | EPAC2 agonist | EPAC2 antag | EPAC1 antagonist | USP1 inh
Cc1ccc(NS(=O)(=O)c2cccc3cccnc23)c(Cl)c1 | 9% | 9% | 28µM* | 12% | -9%
Cn1c(O)c(/C=C2\C=Nc3ccccc32)sc1=Nc1ccc(C(=O)O)cc1 | -12% | 2% | -9% | 1% | ?
C#CCOCCOCCOCCNc1nc(N2CCN(C(=O)CCCCCCCCCCNC(=O)[C@H](CO)n3cc(CCCSC)nn3)CC2)nc(N2CCN(C(=O)CCCCCCCCCCNC(=O)[C@H](CCCN=C(N)N)n3cc(C[C@@H](C)CC)nn3)CC2)n1 | -30% | -19% | ? | 56µM* | ?
COc1ccc(NC(=O)N(C)C[C@H]2Oc3ccc(NC(=O)CCN4CCOCC4)cc3C(=O)N([C@@H](C)CO)C[C@H]2C)cc1 | 2% | 3% | -2% | -8% | 5µM*
N#CC(C(=O)NCCc1ccccc1)c1nc2ccccc2nc1N1CCCCC1 (stereo not drawn) | -1% | 14% | -17% | -15% | 6%
CCOC(=O)/C(=C/C1=CC(=C/N(C)C)/C(=O)O1)C(C)=O | 25% | 26% | 40% | 34% | 32µM*
O=C1c2ccccc2S(=O)(=O)c2cc(N3CCN(C(=O)c4ccccc4)CC3)ccc21 | -2% | -10% | 51% | 1% | -16%
CC(=O)N1N=C(c2ccc(C)cc2)OC1c1ccc(Br)cc1 (stereo not drawn) | 7% | 16% | -18% | -8% | -12%
O=C(NCCN1CCN(c2ccccc2)CC1)C1CCN(S(=O)(=O)c2cccc3nsnc23)CC1 | -1% | 4% | -8% | -20% | -5%
CCCC1Nc2ccc(C(=O)O)cc2C2C=CCC12 (stereo not drawn) | -1% | -4% | -8% | 18% | -17%
Cn1cnnc1SCC(=O)NNC(=O)c1ccc([N+](=O)[O-])cc1 | 4% | -3% | -8% | -8% | -6%
CC(=O)Nc1ccc(C2=NNC(=Nc3cccc(S(=O)(=O)N(C)C)c3)SC2)cc1 | -13% | -17% | -2%[57.1 µM] | -13% | 10µM*
Cc1ccc(NC(=O)CCCc2ccccc2)c([N+](=O)[O-])c1 | 8% | 11% | -6% | 14% | -9%
Cn1c(N)c(C(=O)COC(=O)/C=C/c2ccc(Cl)c(Cl)c2)c(=O)n(C)c1=O | 13% | 5% | -1% | -6% | ?
O=C(O)COc1ccccc1/C=N/Nc1ccc(S(=O)(=O)Nc2ccc(Cl)cc2)cc1[N+](=O)[O-] | ? | -6% | 1% | 22µM* | -12%
Cc1cc(NC(=O)COC(=O)c2cnccn2)ccc1Br | -7% | 2% | -3% | 11% | -21%
Cc1ccc(C(=O)N2CCN(c3ccccc3)CC2)cc1S(=O)(=O)N1CCOCC1 | -8% | 2% | -6% | 56µM* | 5%
NC(=O)c1csc(-c2ccncc2)n1 | 7% | 10% | -2% | 0% | 0%
Cc1ccsc1/C=N/NS(=O)(=O)c1ccc([N+](=O)[O-])cc1 | -4% | 5% | 19% | 3% | -15%
COc1ccccc1NS(=O)(=O)c1ccc(N/N=C/c2ccccc2OCC(=O)O)c([N+](=O)[O-])c1 | 3% | 11% | -11% | ? | -11%
CSc1cccc(N2CC(C(=O)Nc3cccc(S(=O)(=O)N4CCCC4)c3)CC2=O)c1 (stereo not drawn) | 50µM* | 9% | 5% | -5% | -21%
NC(=S)N=Nc1c(O)n(CC(=O)Nc2ccccc2)c2ccccc12 | -10% | -7% | -5% | 14% | -11%
CNc1c(NC(=O)C2CCC(C)CC2)c(=O)oc2ccccc12 (stereo not drawn) | -4% | -10% | -4% | -7% | -6%
CC1(C)CC(=O)C2=C(C1)Nc1ccccc1S2 | 4% | 2% | 6% | 4% | ?
CCc1ccc(-n2cccc2/C=C2/C(=N)N3C(=NC2=O)SN=C3S(C)(=O)=O)cc1 | -4% | -15% | -27% | 79µM* | ?
SMILES | EPAC1 ag | EPAC2 agonist | EPAC2 antag | EPAC1 antagonist | USP1 inh
CN(C)CCCN(C(=O)c1cc2cc([N+](=O)[O-])ccc2s1)c1nc2cc3c(cc2s1)OCCO3 | 19% | 27% | 50µM* | ? | 0%
O=C(O)CCNc1cc(N2CCN(C(=O)c3ccco3)CC2)c2noc3c2c1C(=O)c1ccccc1-3 | -5% | -3% | -22% | ? | 14µM*
COC(=O)c1cccc(NS(=O)(=O)c2cccs2)c1C | -1% | 11% | -3%[57.1 µM] | -7% | -1%
COc1ccc(-c2nc3ccc(C)cn3c2Cc2ccccc2)cc1OC | 23% | 12% | -27% | -14% | /
O=C1CC(=O)N(Cc2ccco2)C(=S)N1 | 4% | 5% | 14% | 45µM* | -23%
CC(=O)Nc1ccc(Nc2nc3ccccc3nc2NS(=O)(=O)c2ccc(Cl)c([N+](=O)[O-])c2)cc1 | -17% | -10% | 79µM* | ? | ?
CCOC(=O)c1c(C)sc(-c2c(-c3cc(C)ccc3C)[nH]c3c2c(=O)[nH]c(=O)n3C)c1O | / | / | / | / | 25µM*
Oc1ccc(NCc2cccs2)cc1 | 12% | 7% | 5% | 56µM* | -17%
CN(C)c1ccc(/C=C2\C(=N)N3N=C(CC(=O)N4CCCCC4)SC3=NC2=O)cc1 | 8% | 100µM* | 10% | -9% | -20%
CC[C@H](C)/C=C/C1=CC2=C(Cl)C(=O)[C@@]3(C)OC(=O)C(C(=O)[C@H](C)[C@@H](C)O)=C3C2=CO1 | -21% | -14% | ? | 50µM* | ?
COC1=CC(=O)c2c(ccc3ncnc(N)c23)C1=O | -6% | -1% | 40µM* | 40µM* | 0.89µM*
N#CC(C(=O)NCc1ccco1)c1nc2ccccc2nc1N1CCOCC1 (stereo not drawn) | -33% | 16% | ? | 79µM* | -4%
O=C(NCc1cccnc1)c1cccc(OC2CCN(Cc3ccc(CO)o3)CC2)c1 | 1% | 5% | 2% | -9% | 5%
C/C(=C\C(=O)c1ccccc1)Nc1ccc(O)cc1 | 21% | 3% | 3% | 71µM* | -13%
O=C(N/N=C/c1cc(Br)c(O)c(Br)c1O)c1ccc2c(c1)OCCO2 | -7% | 1% | 0% | ? | -21%
CCN(CC)c1ccc(/C=C(\C#N)C(=O)NCc2ccccc2)cc1 | 100µM* | 8% | 28% | -2% | -23%
O=c1[nH]c(Nc2ccccc2Cl)cc2ccccc12 | -2% | 2% | 7% | 7% | 14µM*
O=c1cc2oc3cc(O)c(O)cc3c(-c3ccccc3[N+](=O)[O-])c-2cc1O | 0% | 5% | ? | 79µM* | ?
O=c1oc2c(O)cccc2cc1-c1nc2ccccc2[nH]1 | 22% | 35% | 14% | ? | 33%
CCOc1cc(CNc2ccc(O)cc2)cc(Cl)c1OCc1ccccc1 | / | / | / | / | 28µM*
CN1C/C(=C\c2ccc(N3CCOCC3)cc2)C(=O)/C(=C/c2ccc(N3CCOCC3)cc2)C1 | 22% | ? | 8% | 13% | ?
